PubChem BioAssay (NCATS)
Several values for one entry are separate records, joined by “and”; a condition that tells them apart may be missing. Equal values may be shown once. Inconclusive results are not listed. Entries that show only a call come without a potency. Some structures have more than one record in an assay (separate samples or runs), and their calls can disagree. Activity calls are given as the source filed them. Calls come from the whole dose curve; as a rule, active = well fitted curve in the direction sought with a large enough effect; inconclusive = small, poorly fitted or top-dose-only effect, or another doubt; inactive = no such curve, though single readings can be large; an effect the other way counts as inactive or inconclusive.

Legend:
[1] = biological target: Cytochrome P450 2C9 (Homo sapiens) (UniProt P11712); assay: qHTS Assay for Inhibitors and Substrates of Cytochrome P450 2C9 (AID 883); note: nearly all actives have a fitted effect of over 60% in size; note: potency is the fitted concentration of half-maximal effect
Procedure, shortened: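 Signal: luciferase luminescence reporting luciferin produced by CYP2C9. Conditions: 10nM enzyme, Luciferin-H 100uM at KM, 25mM KPO4, 37C, 60 min NADPH-driven reaction. Reference: 57uM sulphaphenazole as 100% inhibition.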

[2] = biological target: Cytochrome P450 3A4 (Homo sapiens) (UniProt P08684); assay: qHTS Assay for Inhibitors and Substrates of Cytochrome P450 3A4 (AID 884); note: series mostly up to about 57 µM; nearly all actives have a fitted effect of over 50% in size
Procedure, shortened: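 Luminescent readout of luciferin produced by CYP3A4 (20 nM) dealkylation of Luciferin-PPXE, 25 uM (its KM). NADPH-driven reaction ran 60 min at RT after 10 min compound preincubation; data scaled to 57 uM ketoconazole as 100% inhibition.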

[3] = biological target: Cytochrome P450 2C19 (Homo sapiens) (UniProt P33261); assay: qHTS Assay for Inhibitors and Substrates of Cytochrome P450 2C19 (AID 899); note: nearly all actives have a fitted effect of over 60% in size; note: potency is the fitted concentration of half-maximal effect
Procedure, shortened: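 Signal comes from luciferase acting on luciferin released by CYP2C19-mediated hydroxylation of Luciferin-H EGE, 10uM (KM). Assay mix: 5nM enzyme, 50mM KPO4; 60 min at 37C with NADPH regeneration. Data normalized against 57uM ketoconazole.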

[4] = biological target: Cytochrome P450 2D6 (Homo sapiens) (UniProt P10635); assay: qHTS Assay for Inhibitors and Substrates of Cytochrome P450 2D6 (AID 891); note: nearly all actives have a fitted effect of over 60% in size; note: potency is the fitted concentration of half-maximal effect;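 for activity change, negative = inhibition: luciferin methyl ether substrate demethylated by CYP2D6 with NADPH regeneration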
Procedure, shortened: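 Luminescent read-out of luciferin formed by 5 nM human CYP2D6 demethylating 30 uM Luciferin-ME EGE (Km level) over 60 min at room temperature after NADPH regeneration addition. Data normalized to full inhibition by 1.43 uM quinidine.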

[5] = biological target: Cytochrome P450 3A4 (Homo sapiens) (UniProt P08684); assay: qHTS Assay for Activators of Cytochrome P450 3A4 (AID 885); note: nearly all actives have a fitted effect of over 65% in size; note: potency is the fitted concentration of half-maximal effect
Procedure, shortened: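 CYP3A4 activity: Luciferin-PPXE O-dealkylation, 25uM substrate, 200mM KPO4, RT throughout. Read-out is luciferase luminescence; higher values reflect activation.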

Sequence of Cytochrome P450 3A4 (Homo sapiens) (P08684 whole entry, looked up): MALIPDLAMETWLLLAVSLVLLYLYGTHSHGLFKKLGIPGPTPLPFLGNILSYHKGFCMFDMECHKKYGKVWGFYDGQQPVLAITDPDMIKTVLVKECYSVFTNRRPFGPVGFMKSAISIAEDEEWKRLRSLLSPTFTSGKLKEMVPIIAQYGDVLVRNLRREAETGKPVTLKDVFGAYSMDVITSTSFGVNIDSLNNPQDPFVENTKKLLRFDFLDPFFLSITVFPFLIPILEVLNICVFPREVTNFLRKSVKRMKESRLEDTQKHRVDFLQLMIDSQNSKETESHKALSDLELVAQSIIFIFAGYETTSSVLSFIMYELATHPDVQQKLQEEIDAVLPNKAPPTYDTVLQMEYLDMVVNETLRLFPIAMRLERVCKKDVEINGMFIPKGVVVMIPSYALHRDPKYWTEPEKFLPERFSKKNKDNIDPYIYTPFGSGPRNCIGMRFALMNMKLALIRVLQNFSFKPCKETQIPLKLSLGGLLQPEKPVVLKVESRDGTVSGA
Sequence of Cytochrome P450 2C9 (Homo sapiens) (P11712 whole entry, looked up): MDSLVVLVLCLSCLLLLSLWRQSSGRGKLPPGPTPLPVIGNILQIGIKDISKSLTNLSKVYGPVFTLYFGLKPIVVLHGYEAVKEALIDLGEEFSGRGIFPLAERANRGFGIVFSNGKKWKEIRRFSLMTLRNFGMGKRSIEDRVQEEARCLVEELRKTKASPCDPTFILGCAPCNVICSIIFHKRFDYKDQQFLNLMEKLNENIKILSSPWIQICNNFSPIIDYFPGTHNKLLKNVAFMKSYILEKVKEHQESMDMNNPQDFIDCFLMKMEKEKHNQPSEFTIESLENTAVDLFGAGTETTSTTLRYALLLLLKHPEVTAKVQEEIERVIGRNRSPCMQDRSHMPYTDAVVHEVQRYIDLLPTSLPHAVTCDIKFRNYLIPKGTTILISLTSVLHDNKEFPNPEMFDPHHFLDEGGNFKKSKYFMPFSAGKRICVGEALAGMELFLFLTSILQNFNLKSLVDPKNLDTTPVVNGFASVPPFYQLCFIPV
Sequence of Cytochrome P450 2D6 (Homo sapiens) (P10635 whole entry, looked up): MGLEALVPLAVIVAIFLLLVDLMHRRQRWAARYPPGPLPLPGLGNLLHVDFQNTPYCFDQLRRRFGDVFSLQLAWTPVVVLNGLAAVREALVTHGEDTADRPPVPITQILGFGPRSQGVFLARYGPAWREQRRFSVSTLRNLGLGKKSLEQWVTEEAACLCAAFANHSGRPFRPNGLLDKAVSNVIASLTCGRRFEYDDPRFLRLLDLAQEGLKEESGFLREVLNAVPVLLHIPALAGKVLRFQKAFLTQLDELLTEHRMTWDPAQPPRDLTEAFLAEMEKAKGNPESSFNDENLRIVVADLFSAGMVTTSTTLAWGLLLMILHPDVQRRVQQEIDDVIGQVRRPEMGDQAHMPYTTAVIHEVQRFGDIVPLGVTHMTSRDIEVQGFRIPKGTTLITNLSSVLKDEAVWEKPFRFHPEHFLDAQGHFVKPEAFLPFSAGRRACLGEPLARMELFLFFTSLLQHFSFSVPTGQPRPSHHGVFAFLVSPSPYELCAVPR
Sequence of Cytochrome P450 2C19 (Homo sapiens) (P33261 whole entry, looked up): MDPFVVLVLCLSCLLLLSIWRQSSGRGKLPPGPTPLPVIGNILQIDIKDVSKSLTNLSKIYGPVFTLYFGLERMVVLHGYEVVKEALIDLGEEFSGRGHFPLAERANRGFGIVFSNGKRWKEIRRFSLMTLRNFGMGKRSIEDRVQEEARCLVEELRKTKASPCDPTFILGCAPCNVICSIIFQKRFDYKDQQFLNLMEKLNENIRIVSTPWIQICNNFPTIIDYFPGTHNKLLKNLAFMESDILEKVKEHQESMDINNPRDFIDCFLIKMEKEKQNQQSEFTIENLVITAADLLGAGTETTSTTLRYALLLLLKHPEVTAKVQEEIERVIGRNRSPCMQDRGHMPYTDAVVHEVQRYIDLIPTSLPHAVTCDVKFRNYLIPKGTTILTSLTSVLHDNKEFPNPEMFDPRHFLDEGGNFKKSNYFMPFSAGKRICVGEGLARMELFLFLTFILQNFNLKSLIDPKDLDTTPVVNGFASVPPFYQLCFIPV

Compound	Potency [1]	activity change, negative = inhibition [2]	Potency [3]	Potency [4]	activity change, positive = activation [5]	Potency [5]
C=C(C)CC1(c2ccccc2)Oc2ccccc2-c2nc3cc(Cl)c(Cl)cc3nc21 (stereo not drawn)	inactive	-4.89% [at 11.4 µM] (inactive)	inactive	–	–	–
OCC1OC(c2ccccc2)C=CC1Oc1ccc(C2CCCC2)cc1 (stereo not drawn)	inactive	-14.3% [at 11.4 µM] (inactive)	inactive	inactive	–	–
CC[C@@H](c1ccccc1)n1c(=O)n2n(c1=O)[C@H]1[C@H](O)[C@H]3O[C@@H]3/C(=N/OC/C=C(\C)CCC=C(C)C)[C@@H]1CC2	inactive	–	–	–	-40.3% [at 11.4 µM] (inactive)	–
CCCC/C=C/C(NC(=O)c1ccc(C(F)(F)F)cc1)c1ccccc1 (stereo not drawn)	2 µM (active)	–	–	–	–	inactive
COC(=O)NC(/C(C(=O)OC)=C(\C)NCc1ccccc1)c1ccco1 (stereo not drawn)	inactive	-20.3% [at 11.4 µM] (inactive)	inactive	–	–	–
CC(C)CCN1CCc2nc(-c3ccccc3)c3c(c2C1)COC(C)C3 (stereo not drawn)	inactive	–	–	inactive	-56% [at 11.4 µM] (inactive)	–
COC(=O)C1=C(C)N(Cc2ccccc2)[C@]23O[C@](C(=O)OC)(C(=O)N2C1c1ccccc1)C1C(=O)N(c2ccccc2)C(=O)C13 (stereo partly drawn)	inactive	–	–	inactive	-42.8% [at 11.4 µM] (inactive) and -32.3% [at 11.4 µM] (inactive)	–
C=CC[C@@H]1C=C[C@@H](O/N=C\c2ccc(C(=O)N3[C@H](c4ccc(C)cc4)[C@@H](C)CC[C@H]3C(=O)OC)cc2)[C@@H](CO)O1	3.98 µM (active)	–	–	–	-42.6% [at 11.4 µM] (inactive)	–
CC1CCC2C(=O)N3C(CCC(C)C3c3ccc(-c4ccco4)cc3)C(=O)N2C1c1ccc(-c2ccco2)cc1 (stereo not drawn)	inactive	-11.9% [at 11.4 µM] (inactive)	inactive	inactive	–	–
COC(=O)C1C(C)OC(=O)NC1c1ccccc1 (stereo not drawn)	inactive	-16.6% [at 11.4 µM] (inactive)	inactive	–	–	–
Cc1ccc(OC2C(O)COC2/C=C/C#Cc2ccc(C(C)(C)C)cc2)cc1 (stereo not drawn)	inactive	-23% [at 11.4 µM] (inactive) and -25.5% [at 11.4 µM] (inactive)	inactive	inactive	–	–
O=C1C=CC2(OCCCO2)C(Br)=C1	inactive	-14% [at 11.4 µM] (inactive)	inactive	inactive	–	–
CO[C@H]1COC(=O)C/C=C\[C@H](C)[C@@H](OC)COC(=O)[C@@H](C)COC(=O)C/C=C\[C@@H]1C	2.51 µM (active)	–	–	–	-56.2% [at 11.4 µM] (inactive)	–
C=CCOCC1CN2C(CCC(C)C2c2ccc(Br)cc2)C(=O)O1 (stereo not drawn)	inactive	-11.7% [at 11.4 µM] (inactive)	inactive	–	–	–
CCC/C=C/C1C(=O)C2OC2C2(OCC(CC)(CC)CO2)C1CO (stereo not drawn)	inactive	–	–	inactive	-53.3% [at 11.4 µM] (inactive)	–
COCOc1cc(OC)ccc1C(=O)/C=C\c1ccc2c(c1)OCO2	2.51 µM (active)	–	–	3.98 µM (active)	-101% [at 11.4 µM] (inactive)	–
O=Cc1ccc(OC2C=CC(C#Cc3ccccc3)OC2CO)cc1 (stereo not drawn)	2.51 µM (active)	–	–	inactive	-42% [at 11.4 µM] (inactive)	–
COC(=O)NC(c1ccccc1)C(C(=O)OC)C(=O)OC (stereo not drawn)	inactive	–	–	0.0079 µM (active)	-40.4% [at 11.4 µM] (inactive)	–
CCCNC(=O)OC[C@@H]1O[C@H](CCO/N=C\c2ccc(C(=O)N3[C@H](c4ccc(C)cc4)[C@@H](C)CC[C@H]3C(=O)OC)cc2)C=C[C@@H]1Oc1ccc(OC)cc1	3.98 µM (active)	–	–	–	-51.6% [at 11.4 µM] (inactive)	–
CCOC(=O)OCC1OC(c2ccccc2)C=CC1Oc1cccc(N(C)C)c1 (stereo not drawn)	inactive	–	–	inactive	-50.1% [at 11.4 µM] (inactive)	–
CC(=O)OCC1OC(C#Cc2ccc(Cl)cc2)C=CC1OC(C)=O (stereo not drawn)	inactive	-14.6% [at 11.4 µM] (inactive) and -6.86% [at 11.4 µM] (inactive)	1 µM (active) and inactive	inactive	–	–
COC(=O)NC(CC(C)=O)c1ccccc1 (stereo not drawn)	inactive	-12.9% [at 11.4 µM] (inactive)	inactive	–	–	–
CCCCCCC1=Cc2cc(OC)c(OC)cc2C(C2(C(=O)OCC)CCCC2=O)O1 (stereo not drawn)	inactive	–	–	inactive	-36.1% [at 11.4 µM] (inactive)	–
CC1CCC2C(=O)N3C(CCC(C)[C@@H]3c3ccc(-c4ccco4)cc3)C(=O)N2C1c1cccc(N2CCCC2=O)c1 (stereo partly drawn)	inactive	13.4% [at 11.4 µM] (inactive)	inactive	–	–	–
COC(=O)NC(CC(C)=O)c1ccco1 (stereo not drawn)	inactive	-19.2% [at 11.4 µM] (inactive)	inactive	inactive	–	–
CCN1C(C)=C(C(=O)OC)C(c2ccccc2)N2C(=O)[C@](O)(C(=O)OC)CC(C(C)=O)=C12 (stereo partly drawn)	inactive	-13.9% [at 11.4 µM] (inactive)	inactive	inactive	–	–
CC(C)=NOCc1cccc(-c2cc(-c3ccccc3)no2)c1	3.98 µM (active)	–	–	–	-40.1% [at 11.4 µM] (inactive)	–

Compound	Potency [1]	activity change, negative = inhibition [2]	Potency [3]	Potency [4]	activity change, positive = activation [5]	Potency [5]
COC(=O)/C=C/C1c2ccccc2C(OC)C1C (stereo not drawn)	inactive	-4.29% [at 11.4 µM] (inactive)	inactive	–	–	–
COC(=O)C/C=C/C(C)C(OCc1cccc(Br)c1)C(C)C(OC)C1CCCCC1 (stereo not drawn)	2.51 µM (active)	–	–	inactive	-58% [at 11.4 µM] (inactive)	–
CO[C@H]1COC(=O)C/C=C\[C@H](C)[C@@H](OC)COC(=O)[C@H](C)COC(=O)C/C=C\[C@@H]1C	inactive	–	–	–	-33.7% [at 11.4 µM] (inactive)	–
COC(c1ccccc1)C(C)C(OC)C(C)C(OC)C(C)C(C)=O (stereo not drawn)	inactive	–	–	inactive	-36.1% [at 11.4 µM] (inactive)	–
CCC(=O)[C@@]1(O)C(=O)N2C(=C3C(=O)OCCC31)N(Cc1ccccc1)C(C)=C(C(=O)OC)C2c1ccccc1 (stereo partly drawn)	inactive	-16% [at 11.4 µM] (inactive)	inactive	–	–	–
CCCC[C@@H]1C[C@H]1C(NC(=O)c1cccnc1)c1ccc(-c2ccccc2)cc1 (stereo partly drawn)	5.01 µM (active)	–	–	–	–	inactive
COC1C(O)COC1/C=C/c1ccccc1 (stereo not drawn)	inactive	-19.7% [at 11.4 µM] (inactive)	inactive	–	–	–
C[C@@]12CCC3c4ccc(OC5C=CC(c6ccccc6)OC5CO)cc4CCC3C1CCC2=O (stereo partly drawn)	inactive	–	inactive	inactive	–	3.16 µM (active)
COC(C1CCCCC1)C(C)C(OCc1cccc(Br)c1)C(C)CO (stereo not drawn)	inactive	–	1.58 µM (active)	inactive	-47.3% [at 11.4 µM] (inactive)	–
C/C=C/OC(=O)NC(c1cccc(C)c1)[C@@]1(C(=O)OCC)CCCC1=O (stereo partly drawn)	inactive	–	1 µM (active)	inactive	-48.2% [at 11.4 µM] (inactive)	–
O=C1OC(C2=CCCCC2)=NC12CC2	inactive	–	inactive	inactive	-40.2% [at 11.4 µM] (inactive)	–
COc1ccc(OC2C(O)COC2/C=C/C#Cc2ccccc2)cc1 (stereo not drawn)	inactive	–	–	inactive	-57.7% [at 11.4 µM] (inactive)	–
CCN1C(C)=C(C(=O)OC)C(c2ccccc2)N2C(=O)[C@](O)(C(=O)OC)C(c3ccccc3)C(C(C)=O)=C12 (stereo partly drawn)	inactive	–	inactive	inactive	-59.7% [at 11.4 µM] (inactive)	–
C=CCOC(=O)C(C(=O)CC)C(NC(=O)OC)c1ccc(F)cc1 (stereo not drawn)	inactive	–	inactive	inactive	-52.3% [at 11.4 µM] (inactive)	–
COc1ccccc1/C=C/C1=CC2(C)CC1(C)C(c1ccccc1OC)CC2=O (stereo not drawn)	3.98 µM (active)	–	3.16 µM (active)	inactive	-56.9% [at 11.4 µM] (inactive)	–
C=CCOC(=O)C(C(C)=O)C(NC(=O)OC)c1ccc2ccccc2c1 (stereo not drawn)	inactive	–	0.126 µM (active)	inactive	-46.5% [at 11.4 µM] (inactive)	–
CCC(=O)[C@]12O[C@@]3(C4C(=O)OCCC41)N(CC)C(C)=C(C(=O)OC)C(c1ccccc1)N3C2=O (stereo partly drawn)	inactive	–	inactive	inactive	-34.2% [at 11.4 µM] (inactive)	–
CCCCCCC1=Cc2cc(OC)c(OC)cc2C(C(C(C)=O)C(=O)OC)O1 (stereo not drawn)	inactive	–	3.16 µM (active)	inactive	-57.6% [at 11.4 µM] (inactive)	–
C=C(C)C(O)/C=C/CCCCCCC (stereo not drawn)	inactive	–	–	inactive	-33.5% [at 11.4 µM] (inactive)	–
COC(=O)C1=C(C)N(Cc2ccccc2)C2=C3C(=O)N(c4ccccc4)C(=O)C3[C@@](O)(C(=O)OC)C(=O)N2C1c1ccccc1 (stereo partly drawn)	inactive	–	inactive	inactive	-39.6% [at 11.4 µM] (inactive) and -38.9% [at 11.4 µM] (inactive)	–
CCOC(=O)[C@]1(C(NC(=O)OC)c2ccccc2)CCCC1=O (stereo partly drawn)	inactive	–	1.26 µM (active)	inactive	-34% [at 11.4 µM] (inactive)	–
C=C(C)C(O)/C=C/c1ccccc1OC (stereo not drawn)	inactive	–	inactive	inactive	-35.5% [at 11.4 µM] (inactive)	–
COC(=O)NC(c1ccco1)[C@]1(C(C)=O)CCCC1=O (stereo partly drawn)	inactive	–	inactive	inactive	-35.9% [at 11.4 µM] (inactive)	–
CC(=O)Nc1ccc(C2C(C)CCC3C(=O)N4C(CCC(C)[C@@H]4c4ccc(NC(C)=O)cc4)C(=O)N32)cc1 (stereo partly drawn)	inactive	–	inactive	inactive	-34.4% [at 11.4 µM] (inactive)	–
COc1ccc(-c2ccccc2C2NC(C(=O)O)CCC2C)cc1 (stereo not drawn)	inactive	–	inactive	inactive	-42% [at 11.4 µM] (inactive)	–
COC(=O)NC(c1cccs1)C(C(C)=O)C(=O)OC (stereo not drawn)	inactive	–	–	inactive	-34.2% [at 11.4 µM] (inactive)	–
COc1cccc([C@@H]2Oc3ccc(Br)cc3C(=O)[C@H]2O)c1	2.51 µM (active)	–	3.16 µM (active)	3.16 µM (active)	-74.4% [at 11.4 µM] (inactive)	–
